In the library only some 2.7% were active in any assay of this set; here they are far more common.
GLP-1R inv ag – acts as inverse agonist at human GLP-1 receptor. 410,000 compounds, 1.6% hits. HEK293 GLP-1R CRE-luciferase, luminescence, 24 h; GLP-1R form is constitutively active. AID 624417. Potency, µM (titrated, usually from 38.3 µM), hits mostly inhibitors; also: nearly all actives have a fitted effect of over 55% in size
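qHTS in 1536-well format: reporter HEK293 cells expressing constitutive GLP-1R activity in DMEM + 10% Nu serum, 24 hr with compounds at 37 deg C, luminescence read after 12 min with detection reagent.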
TrxR1 inh – rat TrxR1 inhibition. recombinant rTrxR1, NADPH fluorescence consumption, selenite substrate. Potency, µM (top dose mostly 114 µM), actives largely listed as inhibitors. 390,000 compounds, 1% hits. AID 588453; also: nearly all actives have a fitted effect of over 65% in size
Target sequence (O89049 whole entry, looked up): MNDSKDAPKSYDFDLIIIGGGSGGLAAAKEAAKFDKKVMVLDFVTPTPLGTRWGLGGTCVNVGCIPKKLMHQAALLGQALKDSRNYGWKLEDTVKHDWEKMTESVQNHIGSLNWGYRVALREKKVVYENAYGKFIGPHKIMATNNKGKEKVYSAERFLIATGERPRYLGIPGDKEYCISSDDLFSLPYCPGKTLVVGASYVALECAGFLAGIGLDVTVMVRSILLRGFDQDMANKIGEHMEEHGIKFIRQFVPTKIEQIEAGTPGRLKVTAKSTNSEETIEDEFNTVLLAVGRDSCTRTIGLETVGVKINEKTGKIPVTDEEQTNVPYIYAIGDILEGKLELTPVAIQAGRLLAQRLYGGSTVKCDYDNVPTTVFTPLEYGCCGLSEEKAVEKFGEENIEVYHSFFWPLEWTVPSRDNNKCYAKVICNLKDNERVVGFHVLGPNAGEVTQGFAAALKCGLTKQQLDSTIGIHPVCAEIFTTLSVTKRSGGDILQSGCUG
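Rat TrxR1 (90 nM in the dispensed reagent) was pre-reduced with 400 uM NADPH for 5 min at room temperature, then incubated with compound for 15 min. After 400 uM selenite was added, NADPH fluorescence (Ex 340/Em 450 nm) was followed for 8 min.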
TrxR1 substrate – is turned over as a substrate by rat TrxR1; purified TrxR1 substrate turnover, NADPH consumption readout; O89049; Potency, µM (titrated, usually from 114 µM); 390,000 compounds, 0.01% hits; also: nearly all actives have a fitted effect of over 50% in size
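Rat TrxR1, dispensed at 90 nM, was prereduced with 400 uM NADPH (final) for 5 min at ~22 deg C, then incubated with compound 15 min before 400 uM selenite. A first-read NADPH fluorescence drop versus no-compound background flagged substrates.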
HEK293 tox – cytotoxicity counter-screen for GLP-1 receptor inverse agonists | Potency, µM (series often up to 38.3 µM), most hits filed as inhibitors | 410,000 compounds, 0.13% hits | HEK293 cAMP-luciferase reporter cells, luminescence, 24 h;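 also: loss of luciferase light is scored as toxicity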
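Seeding density was 200 cells/uL; after overnight-length (12 h) culture, 23 nL compounds went on for 24 h at 37 °C. Readout used a luciferase detection reagent, luminescence taken after 12 min at room temperature.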
IDH1 R132H inh – human IDH1 R132H inhibition; O75874; 390,000 compounds, 0.093% hits; AID 602179; Potency, µM (highest dose often 76.6 µM), usual class: inhibitors; IDH1-R132H enzyme, NADPH consumption, diaphorase/resazurin fluorescence; also: nearly all actives have a fitted effect of over 65% in size
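IDH1-R132H (0.5 ug/mL) preincubated 30 min with compound, then NADPH (0.016 mM) and alpha-KG (2 mM) added; 80 min at RT, pH 7.5. Remaining NADPH coupled via diaphorase/resazurin to fluorescence (540/590 nm); concentration-response curves normalized to no-enzyme control.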
GLP-1R agonist – activates the human GLP-1 receptor; HEK293 GLP-1R CRE-luciferase, luminescence, 4-6 h; cells express a hypersensitive GLP-1R form; Potency, µM (titrated, usually from 45.6 µM), hits mostly activators; 380,000 compounds, 0.007% hits; AID 624172
Numbers stand for hits; n = inactive; u = inconclusive; x = no result given; [ ] = remark or other dose. Calls follow the shape of the dose curve; as a rule, active = well fitted curve in the direction sought with a large enough effect; inconclusive = small, poorly fitted or top-dose-only effect, or another doubt; inactive = no such curve, though single readings can be large; an effect the other way counts as inactive or inconclusive.

SMILES	GLP-1R inv ag	TrxR1 inh	TrxR1 substrate	HEK293 tox	IDH1 R132H inh	GLP-1R agonist
Cc1ncoc1C(=O)NC1CCCc2c1cnn2-c1ccc(C(C)(C)C)cc1 (configuration not stated)	5.01µM	n	n	n	n	n
COC(=O)c1ccc(O)cc1	n	n	n	n	n	n
CCc1ccc2c(CN3CCN(Cc4ccccc4)CC3)cc(=O)oc2c1	8.9µM	n	n	n	n	n
C(=NN=Cc1c[nH]c2ccccc12)c1c[nH]c2ccccc12	n	x	x	n	n	n
CC1=C(c2ccc(NN=C(C#N)C#N)cc2)NNC(=O)C1	x	x	x	x	x	n
CCc1ccccc1NC(=O)Nc1cccn(Cc2ccccc2F)c1=O	10µM	n	n	n	n	n
COC(=O)c1ccccc1NC(=O)c1noc2c1CSc1ccccc1-2	n	14µM	n	n	n	x
COCc1ccc(C(=O)NC2CCCc3c2cnn3-c2cc(C)cc(C)c2)s1 (configuration not stated)	7.08µM	n	n	n	n	n
Cc1cc(-c2ccc(C(C)C)c(S(=O)(=O)N3CCN(c4ccccc4)CC3)c2)on1	u	n	n	n	n	n
CC(C)(C)c1ccc(/C=N/NC(=S)NCc2ccccc2)cc1	u	n	n	u	n	n
Cc1csc(=O)n1CCC(=O)OCC(=O)c1c(N)n(CC(C)C)c(=O)n(C)c1=O	n	n	n	n	n	n
CCOc1ccc(NC(=O)Cn2nnc(-c3nc(-c4ccncc4)no3)c2N)cc1	n	n	n	n	x	x
Cc1ccc(-n2ncc3c(NC4CCCCCC4)ncnc32)cc1	4.5µM	n	n	n	n	x
COc1cccc(C#Cc2c(C=O)n(C)c3ccccc23)c1	10µM	n	n	n	n	n
Cc1ccc2c(c1)Cc1c(nc(-c3ccc(Cl)cc3)nc1SCC(=O)N1CCCCC1)O2	n	n	n	n	n	x
CC(C)c1ccc(NC2CCCN(C(=O)c3ccsc3)C2)cc1 (configuration not stated)	10µM	n	n	n	n	n
COC(=O)c1cc(NC(=O)c2cc(C(C)(C)C)nn2Cc2ccc(F)cc2)ccc1N1CCOCC1	3.55µM	n	n	n	n	n
N#CC(C#N)=NNc1ccc(S(=O)(=O)N2CCCCC2)cc1	1.3µM	32µM	n	u	n	n
CC(C)CC(=O)Nc1cccc(-c2csc(-c3ccccc3)n2)c1	10µM	n	n	n	n	n
Cc1ccc(Cn2ncc3c(N4CCN(c5ccccc5C)CC4)ncnc32)cc1	3.5µM	n	n	n	n	n
CN(C)CCCn1c(SCC(=O)Nc2nc(-c3cccc(Br)c3)cs2)nc2ccccc2c1=O	11µM	n	n	u	n	n
O=C(CCl)N=c1sccn1Cc1cccc2ccccc12	u	u	n	n	n	n
CCOc1c(Br)cc(CNC2CCCCCCC2)cc1OC	3.16µM	n	n	n	n	n
COC(=O)c1ccc(CCc2cc(O)ccc2O)cc1	u	56µM	n	10µM	n	n
COc1ccc(N)c2c1C(=O)c1ccccc1C2=O	n	n	n	n[1.53 µM]	n	n
SMILES	GLP-1R inv ag	TrxR1 inh	TrxR1 substrate	HEK293 tox	IDH1 R132H inh	GLP-1R agonist
Cc1ccccc1-c1nc2cc(NC(=O)COc3ccc(F)cc3)ccc2o1	n	n	n	n	x	x
COc1ccc(N/N=C(\C#N)C(=N)N2CCCCC2)cc1	u	n	n	u	n	n
Cc1cc(SC#N)cc(C)c1NC(=O)CCl	u	50µM	n	u	n	n
O=C(Nc1ccccc1)N1CCCC(c2nc(-c3ccc(F)cc3)no2)C1 (configuration not stated)	u	n	n	n	n	n
CC(=O)Nc1ccc(/C(C)=N/Nc2nc(Nc3cccc4ccccc34)nc(N3CCOCC3)n2)cc1	2.8µM	n	n	n	n	n
COc1ccc(-c2nnc(SCC(=O)Nc3cccc(Cl)c3C)nc2-c2ccc(OC)cc2)cc1	n	n	n	n	n	x
OC(CNCc1ccc(-c2ccccc2)cc1)c1ccccc1 (configuration not stated)	10µM	n	n	u	n	u
COc1ccc(Br)cc1/C=C/C(=O)c1ccc(NC(C)=O)cc1	5.01µM	n	n	n	n	n
Cc1ccc(-c2cc(C(=O)N3CCN(S(=O)(=O)c4ccc(Br)s4)CC3)[nH]n2)cc1C	n	n	n	n	n	x
CCOC(=O)N1CCN(Cc2ccc(O)c3ncccc23)CC1	5.01µM	12.6µM	n	n	n	n
Oc1cccc(/C=N/Nc2cc(N3CCOCC3)nc(N3CCOCC3)n2)c1	3.5µM	n	n	n	n	n
Cc1cc(NC(=O)COC(=O)c2ccccc2OCCOc2ccccc2)ccc1Br	x	n	n	x	x	x
O=C(Nc1cc(S(=O)(=O)N2CCCCC2)ccc1N1CCOCC1)c1ccc(C(F)(F)F)cc1	u	n	n	n	n	n
Cc1ccc(SC[C@H](Cc2ccccc2)N2CC[C@@H](C)CCC2=O)cc1	10µM	n	n	n	n	n
Cc1cccc(NC(=S)NC(=O)/C=C/c2ccco2)n1	n	n	n	u	n	n
O=C(CN1C(=O)COc2ccc(S(=O)(=O)N3CCCC3)cc21)Nc1cccc(F)c1	u	n	n	n	n	n
CC(C)(C)CC(C)(C)N=C1Nc2cc(Cl)c(Cl)cc2N[C@]12C[C@H]1CCCC(=O)N3CC[C@@H](C2)[C@@H]13	x	n	n	x	x	x
CCc1cc(C(=O)c2ccc(OC)cc2)c(NC(=O)CCC(=O)O)s1	n	n	n	n	n	n
CCCc1ccc(S(=O)(=O)N2CCN(C(C)C(=O)NCc3ccc(OC)cc3)CC2)cc1 (configuration not stated)	10µM	n	n	n	n	n
COC(=O)c1scc(-c2ccc(C)cc2)c1S(=O)(=O)N1CCN(c2ccc(C(C)=O)cc2)CC1	n	n	n	n	n	x
CC(NC(=O)CN(c1ccc(Cl)cc1Cl)S(=O)(=O)c1ccccc1)c1ccccc1 (configuration not stated)	8.9µM	n[11.4 µM]	n	n	n	x
Cc1ccccc1NC(=O)N1CCc2c(sc3c2CCCC3)C1c1ccccc1 (configuration not stated)	10µM	n	n	n	n	x
COc1ccc2[nH]cc(CCNC(=S)NCCc3ccccc3)c2c1	8.9µM	n	n	u	n	n
O=C(NNS(=O)(=O)c1ccccc1)c1ccc([N+](=O)[O-])cc1	n	n	n	n	n	n
